Data: PubChem BioAssay (Tox21)
Several values for one entry are separate records, joined by “and”; a condition that tells them apart may be missing. Equal values may be shown once. Records with an inconclusive call do not appear. Activity calls are given as the source filed them. Unless noted, the call rests on the fitted dose curve; in most records, active means well fitted curve in the direction sought with a large enough effect in the repeat runs; inconclusive means weak or mixed curves; inactive means no such curve, though single readings can be large; an effect the other way counts as inactive or inconclusive.

What was measured:
[1] = target: Peroxisome proliferator-activated receptor gamma (Homo sapiens) (UniProt P37231); experiment: qHTS assay to identify small molecule antagonists of the peroxisome proliferator-activated receptor gamma (PPARg) signaling pathway (AID 743191; calls by dose curve; further: nearly all actives have a fitted effect of over 30% in size; further: potency means the concentration at half of the fitted maximal effect)
Procedure, shortened: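 Beta-lactamase reporter under UAS control in HEK293H PPARg-bla cells; compound treatment 17 h at 37C. Read-out: fluorescence intensity after 1 h room-temperature incubation with LiveBLAzer B/G FRET substrate.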

[2] = qHTS assay to identify small molecule antagonists of the peroxisome proliferator-activated receptor gamma (PPARg) signaling pathway - cell viability counter screen (AID 743194); further: nearly all actives have a fitted effect of over 55% in size; further: potency means the concentration at half of the fitted maximal effect
Procedure, shortened: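 Viability was measured as CellTiter-Glo luminescence in GeneBLAzer PPARg UAS-bla HEK293H cells. These cells had been exposed 17 h at 37 C to compounds together with rosiglitazone at 50 nM final, with the beta-lactamase readout taken in the same wells.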

[3] = qHTS assay for small molecule agonists of the antioxidant response element (ARE) signaling pathway (AID 743202; active means well fitted activation curve with a large enough effect in the signal ratio in the repeat runs, not every such curve was filed as active; the % refers to the signal ratio; further: potency means the concentration at half of the fitted maximal effect)
Procedure, shortened: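 After 16 hours of compound treatment at 37 C, HepG2 cells with a stably integrated ARE-driven beta-lactamase reporter were loaded 2 hours at room temperature with LiveBLAzer B/G FRET substrate and fluorescence intensity measured.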

[4] = qHTS assay for small molecule agonists of the antioxidant response element (ARE) signaling pathway - cell viability counter screen (AID 743203; calls by dose curve; further: nearly all actives have a fitted effect of over 55% in size; further: potency means the concentration at half of the fitted maximal effect)
Procedure, shortened: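 Cytotoxicity was tested in parallel with the ARE reporter screen. ARE-bla HepG2 cells were exposed to compounds for 16 hrs, and viability was taken from CellTiter-Glo luminescence.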

[5] = qHTS assay for small molecule activators of the heat shock response signaling pathway - cell viability counter screen (AID 743209); further: nearly all actives have a fitted effect of over 50% in size; further: potency means the concentration at half of the fitted maximal effect
Procedure, shortened: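 Cytotoxicity counter screen run in parallel with the HSE beta-lactamase reporter, using the same wells. HeLa HSE-bla cells received compound for 5 h at 37 C; ATP-based CellTiter-Glo luminescence was measured after 30 min at room temperature.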

[6] = qHTS assay for small molecule activators of the heat shock response signaling pathway (AID 743210; active means well fitted activation curve with a large enough effect in the signal ratio in the repeat runs, with a control signal flat, not every such curve was filed as active; the % refers to the signal ratio; further: potency means the concentration at half of the fitted maximal effect)
Procedure, shortened: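 Compound exposure lasted 5 h at 37 C in HeLa cells carrying a heat-shock-element-driven beta-lactamase reporter. Read-out: fluorescence intensity after 2.5 h room-temperature loading with LiveBLAzer B/G FRET substrate.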

[7] = system: thyroid hormone receptor (rat, GH3 cells); experiment: qHTS assay to identify small molecule agonists of the thyroid receptor (TR) signaling pathway (AID 743066; calls by dose curve)
[8] = qHTS assay to identify small molecule antagonists of the estrogen receptor alpha (ER-alpha) signaling pathway - cell viability counter screen (AID 743074; calls by dose curve;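 further: HEK293 cells carrying ER-alpha-UAS-bla reporter stimulated with 17beta-estradiol; nearly all actives have a fitted effect of over 45% in size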)
[9] = qHTS assay to identify small molecule antagonists of the estrogen receptor alpha (ER-alpha) signaling pathway using the BG1 cell line - cell viability counter screen (AID 743081);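 further: compound given together with 17beta-estradiol as the ER stimulus; nearly all actives have a fitted effect of over 45% in size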; further: potency means the concentration at half of the fitted maximal effect
[10] = target: Aromatase (Homo sapiens) (UniProt P11511); experiment: qHTS assay to identify aromatase inhibitors (AID 743083); further: nearly all actives have a fitted effect of over 55% in size; further: potency means the concentration at half of the fitted maximal effect
[11] = qHTS assay to identify aromatase inhibitors - cell viability counter screen (AID 743084);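 further: cells stimulated with testosterone during compound exposure; nearly all actives have a fitted effect of over 55% in size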; further: potency means the concentration at half of the fitted maximal effect
[12] = qHTS assay to identify small molecule that activate the aryl hydrocarbon receptor (AhR) signaling pathway - cell viability counter screen (AID 743086); further: nearly all actives have a fitted effect of over 45% in size; further: potency means the concentration at half of the fitted maximal effect
Procedure, shortened: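 Cytotoxicity counter screen: CellTiter-Fluor signal (30 min, 37 C) in 4000 HepG2 cells/well carrying the DRE-luciferase reporter, following 24 h compound exposure at 37 C.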

[13] = target: Peroxisome proliferator-activated receptor gamma (Homo sapiens) (UniProt P37231); experiment: qHTS assay to identify small molecule agonists of the peroxisome proliferator-activated receptor gamma (PPARg) signaling pathway (AID 743094; active means well fitted activation curve with a large enough effect in the signal ratio in the repeat runs, not every such curve was filed as active; the % refers to the signal ratio)
Procedure, shortened: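 Cells from the PPARg UAS-bla HEK293H line are plated and incubated 5 h at 37C. Compounds in DMSO are pinned in and left 17 h at 37C. LiveBLAzer B/G substrate is then added for 1 h at room temperature before fluorescence is measured.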

[14] = target: Estrogen receptor (Homo sapiens) (UniProt P03372); experiment: qHTS assay to identify small molecule antagonists of the estrogen receptor alpha (ER-alpha) signaling pathway (AID 743069; active means well fitted curve in the direction sought with a large enough effect in the signal ratio in the repeat runs, not every such curve was filed as active; the % refers to the signal ratio)
Procedure, shortened: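 Antagonist mode: compounds in DMSO were co-added with 17beta-estradiol to ER-alpha-bla HEK293 cells (2% charcoal-stripped serum) and left 18 h at 37C. Reporter inhibition was measured as FRET fluorescence after 2 h LiveBLAzer substrate at room temperature.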

[15] = target: Estrogen receptor (Homo sapiens) (UniProt P03372); experiment: qHTS assay to identify small molecule agonists of the estrogen receptor alpha (ER-alpha) signaling pathway (AID 743075; calls by dose curve;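 further: HEK293 GripTite cells with ER-alpha and UAS-driven beta-lactamase reporter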); details: HEK293 ER-alpha-UAS-bla, beta-lactamase FRET ratio, 18 h; activation: at 70.1 µM (top of the series)
[16] = qHTS assay to identify small molecule antagonists of the estrogen receptor alpha (ER-alpha) signaling pathway using the BG1 cell line (AID 743080; calls by dose curve;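 further: BG1 cells stimulated with 17beta-estradiol alongside compound; nearly all actives have a fitted effect of over 25% in size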; further: potency means the concentration at half of the fitted maximal effect)
Procedure, shortened: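 Seeding, 24 h rest, compound transfer from DMSO, 17beta-estradiol addition, 21.5 h incubation, CellTiter-Fluor (30 min, 37 C), then ONE-Glo (30 min, room temperature): this sequence was run on BG1-Luc-4E2 reporter cells.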

[17] = target: Aryl hydrocarbon receptor (Homo sapiens) (UniProt P35869); experiment: qHTS assay to identify small molecule that activate the aryl hydrocarbon receptor (AhR) signaling pathway (AID 743085); further: nearly all actives have a fitted effect of over 15% in size; further: potency means the concentration at half of the fitted maximal effect;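 on activation: HG2L7.5c1 human HepG2 liver cells with stably integrated DRE-driven firefly reporter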
Procedure, shortened: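 Luminescence (ONE-Glo) from a dioxin-responsive-element luciferase reporter in HG2L7.5c1 HepG2 cells after 24 hr compound exposure at 37C; viability measured by CellTiter-Fluor fluorescence beforehand.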

[18] = target: Estrogen receptor (Homo sapiens) (UniProt P03372); experiment: qHTS assay to identify small molecule agonists of the estrogen receptor alpha (ER-alpha) signaling pathway using the BG1 cell line (AID 743079); details: BG1Luc4E2 cells, ERE-luciferase agonist, 22 h; further: nearly all actives have a fitted effect of over 20% in size; further: potency means the concentration at half of the fitted maximal effect
On the % scale 0 is the no-effect control and ±100 the full control effect.

Peroxisome proliferator-activated receptor gamma (Homo sapiens), sequence (P37231 whole entry, looked up): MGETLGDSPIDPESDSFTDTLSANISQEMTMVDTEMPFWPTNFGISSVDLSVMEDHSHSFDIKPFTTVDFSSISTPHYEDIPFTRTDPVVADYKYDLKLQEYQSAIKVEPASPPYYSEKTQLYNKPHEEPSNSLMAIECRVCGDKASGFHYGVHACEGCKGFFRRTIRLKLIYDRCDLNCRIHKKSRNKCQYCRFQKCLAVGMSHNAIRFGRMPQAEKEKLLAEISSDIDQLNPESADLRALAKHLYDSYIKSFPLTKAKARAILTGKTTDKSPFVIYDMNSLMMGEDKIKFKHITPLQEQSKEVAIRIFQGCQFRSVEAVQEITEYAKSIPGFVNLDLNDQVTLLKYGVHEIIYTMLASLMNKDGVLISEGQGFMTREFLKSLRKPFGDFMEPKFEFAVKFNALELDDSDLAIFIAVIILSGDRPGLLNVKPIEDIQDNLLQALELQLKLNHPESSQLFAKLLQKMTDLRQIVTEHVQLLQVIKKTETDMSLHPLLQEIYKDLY
Aryl hydrocarbon receptor (Homo sapiens), sequence (P35869 whole entry, looked up): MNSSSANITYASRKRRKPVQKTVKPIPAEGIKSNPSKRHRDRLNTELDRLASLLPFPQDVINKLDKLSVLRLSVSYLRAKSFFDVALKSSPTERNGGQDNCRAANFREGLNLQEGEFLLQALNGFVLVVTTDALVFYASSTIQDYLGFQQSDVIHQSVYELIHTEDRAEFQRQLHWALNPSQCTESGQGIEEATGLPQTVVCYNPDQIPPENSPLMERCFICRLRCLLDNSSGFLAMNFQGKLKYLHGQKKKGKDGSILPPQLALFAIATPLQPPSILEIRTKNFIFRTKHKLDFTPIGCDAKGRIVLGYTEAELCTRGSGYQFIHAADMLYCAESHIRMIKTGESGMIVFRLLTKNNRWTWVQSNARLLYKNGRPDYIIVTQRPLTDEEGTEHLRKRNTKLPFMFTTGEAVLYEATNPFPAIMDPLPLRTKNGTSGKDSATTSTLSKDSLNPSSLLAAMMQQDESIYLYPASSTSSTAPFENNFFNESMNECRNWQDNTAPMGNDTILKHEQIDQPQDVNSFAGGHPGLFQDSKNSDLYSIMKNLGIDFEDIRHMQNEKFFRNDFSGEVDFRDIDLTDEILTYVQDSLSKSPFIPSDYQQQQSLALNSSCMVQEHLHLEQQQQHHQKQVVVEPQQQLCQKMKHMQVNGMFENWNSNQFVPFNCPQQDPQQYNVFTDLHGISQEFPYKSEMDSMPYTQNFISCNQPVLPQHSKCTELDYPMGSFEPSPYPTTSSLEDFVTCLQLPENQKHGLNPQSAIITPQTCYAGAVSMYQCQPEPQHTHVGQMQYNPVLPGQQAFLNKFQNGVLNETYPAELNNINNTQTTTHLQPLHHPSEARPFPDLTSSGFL
Aromatase (Homo sapiens), sequence (P11511 whole entry, looked up): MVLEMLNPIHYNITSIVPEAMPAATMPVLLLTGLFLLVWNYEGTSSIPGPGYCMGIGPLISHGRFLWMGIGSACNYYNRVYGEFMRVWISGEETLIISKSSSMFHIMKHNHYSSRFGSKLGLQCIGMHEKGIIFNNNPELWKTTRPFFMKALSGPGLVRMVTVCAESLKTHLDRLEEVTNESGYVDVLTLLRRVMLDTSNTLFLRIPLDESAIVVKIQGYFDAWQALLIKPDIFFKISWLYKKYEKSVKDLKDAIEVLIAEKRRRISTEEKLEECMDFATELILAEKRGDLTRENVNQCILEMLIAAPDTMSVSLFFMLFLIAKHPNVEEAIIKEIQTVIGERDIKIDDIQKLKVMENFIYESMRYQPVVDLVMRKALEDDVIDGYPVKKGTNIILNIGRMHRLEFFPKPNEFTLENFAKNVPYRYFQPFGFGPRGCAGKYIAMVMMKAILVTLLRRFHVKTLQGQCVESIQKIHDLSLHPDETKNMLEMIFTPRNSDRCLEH
Estrogen receptor (Homo sapiens), sequence (P03372 whole entry, looked up): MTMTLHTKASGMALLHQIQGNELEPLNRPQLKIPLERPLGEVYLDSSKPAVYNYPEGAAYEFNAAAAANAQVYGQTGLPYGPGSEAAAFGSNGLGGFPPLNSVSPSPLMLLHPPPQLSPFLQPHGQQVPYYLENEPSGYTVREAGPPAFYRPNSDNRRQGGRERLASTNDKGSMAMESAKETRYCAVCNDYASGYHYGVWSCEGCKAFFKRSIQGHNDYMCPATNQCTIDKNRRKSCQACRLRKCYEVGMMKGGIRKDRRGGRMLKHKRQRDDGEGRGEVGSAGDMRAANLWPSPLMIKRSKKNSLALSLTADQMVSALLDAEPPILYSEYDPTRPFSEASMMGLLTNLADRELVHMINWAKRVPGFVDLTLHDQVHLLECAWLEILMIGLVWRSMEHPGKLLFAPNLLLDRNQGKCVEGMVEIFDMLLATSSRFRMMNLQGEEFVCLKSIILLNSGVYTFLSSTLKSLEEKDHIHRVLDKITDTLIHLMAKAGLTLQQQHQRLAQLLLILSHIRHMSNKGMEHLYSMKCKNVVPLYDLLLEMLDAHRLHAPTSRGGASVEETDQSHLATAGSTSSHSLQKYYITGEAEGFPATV

COC(=O)c1cc(Cl)ccc1OC
inactive: Potency [1] | Potency [2] | Potency [3] | Potency [4] | Potency [5] | Potency [6]

OCCCCCCCCCCCCBr
inactive: Potency [7] | Potency [8] | Potency [9] | Potency [10] | Potency [11] | Potency [12] | Potency [13] | Potency [2] | Potency [4] | Potency [5]

Nc1cc(C(F)(F)F)ccc1S
inactive: Potency [1] | Potency [2] | Potency [4] | Potency [5]

CSc1ccc(C(=O)c2[nH]c(=O)[nH]c2C)cc1
inactive: Potency [14] | Potency [8] | Potency [15] | Potency [16] | Potency [9] | Potency [10] | Potency [11] | Potency [17] | Potency [12] | Potency [2] | Potency [4] | Potency [5] | Potency [6]

CCCCCCCC(=O)[O-].CCCCCCCC(=O)[O-].[Zn+2]
inactive: Potency [1] | Potency [2] | Potency [4] | Potency [5] | Potency [6]

CCOc1nc2cccc(C(=O)OC(C)OC(=O)OC3CCCCC3)c2n1Cc1ccc(-c2ccccc2-c2nn[nH]n2)cc1 (centres undefined)
active: Potency [10] 48.5 µM | Potency [2] 9.76 µM | Potency [5] 13.8 µM
inactive: Potency [16] | Potency [9] | Potency [17]

Cc1cccc(N(C)C(=S)Oc2ccc3c(c2)C2CCC3C2)c1 (centres undefined)
inactive: Potency [1] | Potency [2] | Potency [5] | Potency [6]

CCC(CN)=C(c1ccccc1)c1ccccc1
inactive: Potency [2] | Potency [4] | Potency [5] | Potency [6]

CNc1ccc(O)cc1
active: Potency [10] 15.3 µM | Potency [11] 19.3 µM | Potency [17] 61 µM | Potency [2] 43.6 µM
inactive: Potency [7]

CN(C)[C@@H]1C(=O)C(C(N)=O)=C(O)[C@@]2(O)C(=O)C3=C(O)c4c(O)cccc4C[C@H]3C[C@@H]12
inactive: Potency [2] | Potency [4] | Potency [5]

Nc1c2ccccc2nc2ccccc12
active: Potency [18] 11.9 µM and 677 nM | Potency [10] 18.8 µM and 6.03 µM | Potency [3] 4.22 µM
inactive: Potency [7] | Potency [8] | Potency [2]

CCN(C(=O)c1cc(C)cc(OC[C@H](C)Nc2ccncc2)c1)C(C)C
inactive: Potency [7] | Potency [8] | Potency [9] | Potency [10] | Potency [11] | Potency [17] | Potency [2] | Potency [4] | Potency [5]

CCC(Cl)C(Cl)C(Cl)CC(Cl)C(Cl)C(C)Cl (centres undefined)
inactive: Potency [7] | Potency [8] | Potency [9] | Potency [10] | Potency [11] | Potency [17] | Potency [12] | Potency [13] | Potency [1] | Potency [4] | Potency [5]

CN(C)CCCOC1(Cc2ccccc2)CCCCCC1
inactive: Potency [1] | Potency [2] | Potency [4] | Potency [5] | Potency [6]

O=c1[nH]sc2cc(Cl)ccc12
inactive: Potency [2] | Potency [4]

Cc1oc(-c2ccccc2)nc1CCC(=O)c1ccc(CC2SC(=O)NC2=O)cc1 (centres undefined)
inactive: Potency [2] | Potency [4] | Potency [5]

C[C@@H]1C[C@H]2[C@@H]3CCC4=CC(=O)C=C[C@]4(C)[C@@]3(Cl)[C@@H](O)C[C@]2(C)[C@@]1(OC(=O)c1ccco1)C(=O)CCl
active: Potency [6] 31.6 µM
inactive: Potency [7] | Potency [8] | Potency [9] | Potency [10] | Potency [11] | Potency [17] | Potency [12] | Potency [13] | Potency [1] | Potency [5]

Nc1ccc2cc(S(=O)(=O)O)cc(O)c2c1N=Nc1ccccc1C(F)(F)F
active: Potency [11] 17.2 µM
inactive: Potency [7] | Potency [8] | Potency [10] | Potency [13] | Potency [1] | Potency [2] | Potency [4] | Potency [5] | Potency [6]

C/C(=C(/OCCOc1ccc(Cl)cc1)c1ccc(Cl)cc1Cl)n1ccnc1
inactive: Potency [1] | Potency [5]
active: Potency [4] 42.2 µM

N#CC1(c2ccc(F)cc2)CCC(=O)CC1
inactive: Potency [1] | Potency [2] | Potency [3] | Potency [4] | Potency [5] | Potency [6]

CCN(CC)CCCC(C)Nc1c2ccc(Cl)cc2nc2ccc(OC)cc12 (centres undefined)
inactive: Potency [8] | Potency [10] | Potency [11] | Potency [12] | Potency [5]
active: Potency [17] 9.44 µM | Potency [4] 7.5 µM

CCOC(=O)/C=C(C)/C=C/C=C(C)/C=C/c1c(C)cc(OC)c(C)c1C
active: Potency [16] 4.22 µM
inactive: Potency [15] | Potency [9] | Potency [10] | Potency [11] | Potency [12] | Potency [2] | Potency [4] | Potency [5]

CC(NN)c1ccccc1 (centres undefined)
inactive: Potency [8] | Potency [16] | Potency [9] | Potency [10] | Potency [11] | Potency [12] | Potency [13] | Potency [1] | Potency [2] | Potency [4] | Potency [5] | Potency [6]

Nc1nc2ccccc2n1Cc1ccc(F)cc1
inactive: Potency [4] | Potency [5]

CC[C@@]1(O)C(=O)OCc2c1cc1n(c2=O)Cc2c-1nc1ccccc1c2/C=N/OC(C)(C)C
active: Potency [4] 0.335 µM | Potency [5] 0.473 µM

O=[N+]([O-])c1cc([N+](=O)[O-])c2ccc(S(=O)(=O)O)cc2c1O
active: Potency [9] 54.2 µM | Potency [12] 24.2 µM
inactive: Potency [8] | Potency [2] | Potency [4] | Potency [5]

Cc1onc(-c2ccccc2Cl)c1C(=O)N[C@@H]1C(=O)N2[C@@H]1SC(C)(C)[C@@H]2C(=O)O
inactive: Potency [14] | Potency [8] | Potency [15] | activation ([18]; at 32.5 µM (top of the series)) -4.31% | Potency [16] | Potency [9] | Potency [10] | Potency [11] | Potency [12] | Potency [13] | Potency [1] | Potency [2] | Potency [4] | Potency [5] | Potency [6]

CCCCCCCCCOC(=O)c1ccc(O)cc1
active: Potency [10] 30.2 µM | Potency [11] 30.2 µM | Potency [4] 60.3 µM | Potency [5] 24.2 µM
inactive: Potency [7] | Potency [9] | Potency [17] | Potency [12]

Fc1ccc(C(c2ccc(F)cc2)N2CCN(C/C=C/c3ccccc3)CC2)cc1
inactive: Potency [8] | Potency [15] | activation ([18]; at 70.3 µM (top of the series)) -22.9% | Potency [16] | Potency [9] | Potency [10] | Potency [11] | Potency [17] | Potency [12] | Potency [1]

CC(C)(C)C1CCC(CC2=C(O)c3ccccc3C(=O)C2=O)CC1 (centres undefined)
inactive: Potency [4] | Potency [5] | Potency [6]

NC(=O)C1(N2CCCCC2)CCN(CCCN2c3ccccc3CCc3ccc(Cl)cc32)CC1
active: Potency [2] 29.8 µM

CSc1ccc(/C=C2/C(C)=C(CC(=O)O)c3cc(F)ccc32)cc1
active: Potency [17] 9.44 µM
inactive: Potency [7] | Potency [15] | activation ([18]; at 70.3 µM (top of the series)) -0.897% | Potency [16] | Potency [9] | Potency [10] | Potency [11] | Potency [2] | Potency [4] | Potency [5]

CN(C/C=C/C#CC(C)(C)C)Cc1cccc2ccccc12
inactive: Potency [8] | Potency [9] | Potency [10] | Potency [11] | Potency [12] | Potency [13] | Potency [1] | Potency [2] | Potency [5] | Potency [6]

CCCCCOc1ccccc1/C(=C\SC)n1ccnc1
inactive: Potency [2] | Potency [4] | Potency [5]
active: Potency [1] 29.8 µM

COC(=O)C1=C(C)NC(C)=C(C(=O)OCCc2ccc(N3CCN(C(c4ccccc4)c4ccccc4)CC3)cc2)C1c1cccc([N+](=O)[O-])c1 (centres undefined)
inactive: Potency [2] | Potency [4] | Potency [5]
